Results on 18 compounds are retold here after ChEMBL document CHEMBL3988442, “University of Dundee, Small-Polar-MMV Screening Library” (2021).

In test [1] the target is T1, Aspartate--tRNA(Asp/Asn) ligase (Mycobacterium tuberculosis (strain ATCC 25618 / H37Rv)) (UniProt P9WFW3). Also: in the data most compounds retested in dose-response had high values.
T1 sequence (whole entry): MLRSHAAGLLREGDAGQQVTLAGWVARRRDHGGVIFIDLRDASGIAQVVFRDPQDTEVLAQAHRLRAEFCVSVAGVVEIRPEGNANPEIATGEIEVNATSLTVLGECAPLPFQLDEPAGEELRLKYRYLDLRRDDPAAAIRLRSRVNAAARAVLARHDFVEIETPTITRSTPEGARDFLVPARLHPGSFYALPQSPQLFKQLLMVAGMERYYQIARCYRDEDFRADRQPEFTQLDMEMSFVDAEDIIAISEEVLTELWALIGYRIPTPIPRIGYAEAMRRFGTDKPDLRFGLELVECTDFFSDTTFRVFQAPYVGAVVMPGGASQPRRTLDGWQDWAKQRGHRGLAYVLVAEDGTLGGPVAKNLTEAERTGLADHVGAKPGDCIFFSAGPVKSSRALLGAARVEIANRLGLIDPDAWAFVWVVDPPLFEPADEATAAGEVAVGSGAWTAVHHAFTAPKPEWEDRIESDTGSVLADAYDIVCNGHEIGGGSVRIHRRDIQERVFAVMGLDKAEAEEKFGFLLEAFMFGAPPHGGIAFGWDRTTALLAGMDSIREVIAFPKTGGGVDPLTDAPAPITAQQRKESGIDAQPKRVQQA
In words: Assay for Asp RNA synthetase-1 from Mycobacterium tuberculosis. Type of test: functional. More on the design: scale not given: direction of the effect not stated beside the values. The settings on record: 30 µM.

The target of test [2] is Shiga toxin 2 (Escherichia coli O157:H7) (UniProt P09385+P09386). The test is described as follows: E. coli 0.157:H7 Shiga Toxin SOP - stx2 screening assay. Type of test: functional. More on the design: scale not given: direction of the effect not stated beside the values. As to conditions: 30 µM.

Regarding `c1cncc(-c2ccc3c(c2)C2(CC3)CCN(c3nncs3)CC2)c1`, the Percent Effect in test [1] was 1.44%; in test [2], -7.47%.
Taken in the same sequence, the figures for `O=C(c1ccccn1)N1Cc2nccn2CC(COc2cccnc2)C1` (stereo unspecified) were 3.15% and -14.8%.
On the same counts, the results for `CCn1c(N)nc2cc(C(=O)NCc3ccccc3Cl)cnc21` are 6.55% and -1.88%.
Taken in the same sequence, the figures for `Cc1ncsc1C(=O)NCCSCCCO` were -4.34% and -35.1%.
Regarding `COCC1c2c(cnn2CC2CC2)CCN1Cc1nccs1` (stereo unspecified), the Percent Effect in test [1] is 0.524%; in test [2] it was -52.1%.
On to `CN(Cc1ccc(N2CCCCC2)cc1)Cc1noc(C(C)(C)C)n1`, for which the results for the Percent Effect in test [1] and in test [2] were 1.93% and -7.66%, respectively.
Taken in the same sequence, the figures for `CCOc1ncccc1C(=O)N(C)Cc1ncc(C)c(OC)c1C` were -0.375% and 19.7%.
Regarding `COc1ccc(-c2noc(CNC(C)Cn3cccn3)n2)c(OC)c1` (stereo unspecified), the Percent Effect in test [1] is -1.71%; in test [2], -8.56%.
On the same counts, the results for `CC(C)OCc1ncn2c1CN(Cc1cccs1)CCC2` are 8.33% and -0.247%.
On the same counts, the results for `O=C(Cc1ccc(F)cc1)N1CCCCC1c1ccn2ccnc2n1` (stereo unspecified) are -3.71% and 6.23%.
On the same counts, the results for `Cc1ccc(CN2CCCC3(CCN(S(C)(=O)=O)C3)C2)o1` (stereo unspecified) are 5.01% and 3.27%.
On to `Cc1cc(CN2CCc3nn(C(C)C)c(=O)cc3C2)no1`, for which the Percent Effect in test [1] is -1.25%; in test [2], 6.39%.
Taken in the same sequence, the figures for `O=C1C(NCc2nnc3n2CCCC3)CCN1c1ccccc1` (stereo unspecified) were -1.97% and -28.4%.
On the same counts, the results for `CN(C)C(=O)CO[C@@H]1CC[C@H]2[C@H]1OCCN2C(=O)C1CCOCC1` are -1.59% and -10.1%.
With `CCC1CN(C(=O)Nc2cnc3c(cnn3C(C)C)c2)CCO1` (stereo unspecified), the Percent Effect in test [1] is 0.932%; in test [2] it was 13.4%.
Taken in the same sequence, the figures for `CC(C)NC(=O)N1CCN(CC2CC2)CC2(CC(=O)N(C)C2)C1` (stereo unspecified) were 0.324% and -11.9%.
On the same counts, the results for `CN1[C@@H](C(=O)NCC2CC2)C[C@@H]2CN(Cc3ccco3)C[C@@H]21` are 2.69% and -1.45%.
Taken in the same sequence, the figures for `CN(Cc1ccco1)[C@@H]1CN(Cc2ccco2)[C@@H]2CCCO[C@H]12` were -1.66% and 0.222%.
